# Source: PubChem BioAssay
# CF NFkB inh – inhibitors of PAF-induced NF-kB signaling, primary screen, cell-based, GFP fluorescence, uHTS. KKLEB NF-kB-GFP reporter, GFP fluorescence overnight. inhibition, % at 5 µM. 360,000 tested, 0.86% active. AID 588850, 2011;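 active = at least 50% inhibition at 5 µM, scaled per plate between neutral and stimulator controls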;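 note: PAF is a Pseudomonas aeruginosa culture filtrate used as stimulus; plate controls were PAF-stimulated DMSO wells for no effect and unstimulated DMSO wells for full effect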
# HIF-2a inh – HIF-2a reporter inhibitors, primary screen, luminescence, 786-0 RCC cells. 786-0 RCC cells HIF-2a reporter, luciferase luminescence, overnight. inhibition, % at 18.8 µM. 360,000 tested, 0.72% active. AID 624352, 2012;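 active = inhibition of the luminescence signal of 40% or more relative to plate controls, in a single-dose primary screen at 18.75 µM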
# KKLEB tox – cytotoxicity in KKLEB CF airway cells, primary screen, cytotoxicity control for CF NF-kB inhibitor project, cell-based, uHTS, fluorescence assay plates; KKLEB CF airway cells viability, ATPlite luminescence, overnight; stronger effect = lower value; cells stimulated with P. aeruginosa culture filtrate; activity change (cytotoxicity), % at 5 µM; 360,000 tested, 0.36% active; AID 602141, 2011;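 active = corrected activity change at or below -50% at 5 µM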
# MITF TRPM1 inh – inhibitors of MITF-dependent TRPM1 promoter reporter, primary screen, cell-based, SK-MEL-5, single point, luciferase. SK-MEL-5 TRPM1 promoter luciferase, 24 h. inhibition, % at 12.5 µM. 330,000 tested, 0.83% active. AID 488899, 2010;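 active = mean inhibition across replicates of 60% or more, whatever share of single replicates reaches that level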
# CHOP inhibitor – inhibitors of CHOP promoter induction, primary screen, cell-based, unfolded protein response, luciferase reporter; inhibition, % at 10 µM; CHO-K1 CHOP-promoter luciferase, tunicamycin-induced, 15-18 h; 220,000 tested, 3.8% active;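 active = compounds that reduced the stress-induced luciferase reporter signal by more than about 70% of percent inhibition, limit read from the data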;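 note: 0% = tunicamycin plus vehicle and 100% = wells without tunicamycin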
# Peg3 promoter – Peg3 promoter-driven luciferase inhibitors, primary screen, cell-based, HeLa, luciferase luminescence | HeLa PEG-Prom luciferase reporter, overnight | inhibition, % at 20 µM | 360,000 tested, 1.7% active;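 active = inhibition of at least 50% at 20 µM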
# * = called active by the depositor; nt = no result given. In the library only some 4.3% were active in any assay of this set; here they are far more common.
SMILES,CF NFkB inh,HIF-2a inh,KKLEB tox,MITF TRPM1 inh,CHOP inhibitor,Peg3 promoter
CC(=O)NC(C)(c1ccccc1)c1nc(-c2cccc(C#N)c2)cs1 (configuration not stated),-0.6,13.2,0.2,nt,nt,7.2
Cn1c(SCC(=O)c2ccc(O)c(O)c2)nnc1-c1ccccc1,-3.9,6.3,-1.3,1.2,nt,-1.1
CCN(CC)c1ccc(/C=N/NC(=O)CNC(=O)C2COc3ccccc3O2)c(O)c1 (configuration not stated),12.0,-2.8,-30.0,54.5,nt,50.5*
O=C1NN(c2cccc(Br)c2)C(=O)/C1=C/c1ccc(-c2cc([N+](=O)[O-])ccc2O)o1,-9.3,19.7,4.3,-6.0,104.3*,8.9
O=C(COC(=O)C1CSC2(c3ccc(F)cc3)CCC(=O)N12)NC(=O)NC1CCCC1 (configuration not stated),-3.1,11.9,9.1,-6.7,72.9*,-2.0
Cc1ccc(C(O)c2ncc(-c3ccc(Cl)cc3)[nH]2)cc1 (configuration not stated),15.9,-104.9,-3.9,nt,nt,-92.2
Brc1ccc(Oc2nsnc2N2CCOCC2)cc1,14.5,-47.8,-0.1,-1.6,83.7*,1.5
Cc1ccccc1NC(=O)c1cccc(C(=O)Nc2ccccc2C)n1,-31.3,20.2,-10.6,1.4,nt,7.8
COc1ccc(NC(=O)COc2ccc(-n3cnnn3)cc2)cc1OC,-29.4,4.8,22.9,4.4,nt,14.5
CC(C)(C)c1cc(CN2CCCCC2)cc(C(C)(C)C)c1O,nt,nt,nt,nt,43.0,nt
COc1ccc(/C=C/C(=O)c2ccc(O)cc2)cc1CN1CCOCC1,22.6,19.4,1.5,21.3,-65.0,-7.2
O=C1c2cccc3cccc(c23)C(=O)N1c1ccccn1,-12.1,8.9,2.0,0.6,0.2,-13.3
COc1ccc(CCNC(=O)c2cc([N+](=O)[O-])ccc2N2CCOCC2)cc1,3.0,0.0,0.2,-4.1,nt,18.6
CC(=O)c1cccc(-c2ccnc3c2CC(C(=O)NCC2CCOCC2)O3)c1 (configuration not stated),16.2,-2.1,5.9,nt,nt,7.2
O=C(O)c1ccc(NNC(=S)Nc2cc(C(F)(F)F)ccc2Cl)cc1,0.5,-6.0,13.2,nt,nt,25.7
CC(=O)Nc1ccc(NC(=O)Cn2nc([N+](=O)[O-])c(Br)c2C)cc1,17.3,14.2,4.7,-0.1,16.1,5.9
S=C(Nc1ccc(Cl)cc1)c1nc2ccccc2s1,-9.5,-183.7,-2.6,-36.7,-33.9,-200.1
COc1cc([N+](=O)[O-])ccc1-c1ccc(/C=C2\C(=O)ON=C2c2ccccc2)o1,86.7*,9.5,-24.9,89.6*,nt,103.4*
CC(C(=O)NC1(C#N)CCCCC1)N(C)CC(=O)Nc1ccc(Cl)c(Cl)c1 (configuration not stated),-18.7,7.1,7.2,-4.5,nt,26.2
CCOC(=O)c1nnn(-c2nc(N3CCCC3)nc(N3CCCC3)n2)c1-c1ccccc1,4.3,21.6,-17.8,-15.6,89.3*,36.8
O=C(NCC1CCCCC1)C1(CC2CC(c3ccc(Cl)cc3)=NO2)CCNCC1 (configuration not stated),19.2,-148.9,-21.0,24.9,nt,96.8*
CC1CCN(c2cc(N3CCOCC3)c(F)cc2[N+](=O)[O-])CC1,-1.5,1.7,-7.4,2.4,81.5*,0.9
CC(NCCCOc1cccc2ccccc12)c1ccccc1 (configuration not stated),28.6,14.4,-11.6,9.7,nt,94.0*
CCOC(=O)c1ccc(Nc2ncnc3c2cnn3C)cc1,6.0,-63.5,2.3,-30.9,-13.1,-53.3
C=CCc1cccc(Cl)c1OCCCNC1CCCC1,6.2,13.6,-16.5,-7.0,nt,4.4
SMILES,CF NFkB inh,HIF-2a inh,KKLEB tox,MITF TRPM1 inh,CHOP inhibitor,Peg3 promoter
CCC(CO)Oc1cc(NCc2ccc(Cl)cc2)c2ncn(C(C)C)c2c1 (configuration not stated),14.8,3.4,-5.8,11.4,nt,14.8
CN(C)c1ccc2nc3ccc(=O)cc-3sc2c1,51.5*,-90.3,7.8,nt,nt,-126.0
Cc1ccc(C(NC(=O)N2CCCCC2)=C(Cl)Cl)cc1F,4.6,0.0,6.2,26.1,-9.3,53.0*
Cc1cc(Cl)ccc1NC(=S)NCCC(c1ccccc1)c1ccccc1,1.7,16.8,-6.8,-4.6,50.4,67.7*
CC(=O)NC1=C(N(C)C2CCS(=O)(=O)C2)C(=O)c2ccccc2C1=O (configuration not stated),5.2,11.4,-8.1,63.8*,75.0*,12.0
CCN(CC)CCn1c(=N)n(CC(O)COc2cccc(C)c2)c2ccccc21 (configuration not stated),-1.5,18.1,-18.5,3.8,5.8,58.2*
CCOC(=O)c1c(NC(=O)C2=C(C)NC(=S)NC2c2ccc(C)cc2)sc(C)c1C (configuration not stated),26.5,12.6,-3.5,6.8,74.0*,4.6
COc1ccc(-n2nc(C(=O)NCC(=O)NCCCN3CCOCC3)c3ccccc3c2=O)cc1Cl,4.3,7.2,-5.9,5.3,nt,-12.2
O=C(CN(Cc1ccc(F)cc1)C(=O)CNS(=O)(=O)c1ccccc1)NCC1CCCO1 (configuration not stated),10.2,6.6,-4.7,9.5,nt,14.3
Fc1ccc(-c2csc(NC(=S)Nc3ccccc3)n2)cc1,-10.4,-143.5,4.9,-6.9,nt,-41.3
Cc1ccc(-c2nc3ccc(C)cn3c2Cc2ccccn2)cc1,nt,-171.6,nt,nt,nt,nt
CN(C)C(=O)c1cccc(-c2ccc3nncn3c2)c1,-3.9,11.7,11.9,nt,nt,0.1
S=C(NCCCCN(Cc1ccc(Cl)cc1)c1ccc(Br)cn1)NCCCc1cnc[nH]1,13.7,-13.7,-15.8,nt,nt,96.1*
OC[C@H]1O[C@@H](n2cnc3c(Nc4ccccc4)ncnc32)[C@H](O)[C@@H]1O,23.3,-126.4,-21.2,-44.7,-7.1,-85.7
Cc1ccc(NS(=O)(=O)c2ccc(NC(=O)CN(c3cc([N+](=O)[O-])ccc3C)S(C)(=O)=O)cc2)c(C)c1,-17.2,11.1,24.9,17.1,44.3,50.1*
COc1ccc(OC)c2[nH]c(C(=O)N/N=C/c3ccccc3O)cc12,-1.7,3.2,-19.7,59.7,nt,63.4*
CCOc1ccc(C(=O)c2cc([N+](=O)[O-])ccc2N2CCOCC2)cc1,55.2*,28.3,-42.9,33.8,-35.5,-14.4
CCN1/C(=C/c2sc(-c3ccccc3C)c[n+]2C)Sc2ccccc21,33.7,-75.6,-35.7,86.0*,80.5*,37.8
COc1ccccc1OCC(=O)/C=C1/N(C)c2ccccc2C1(C)C,-7.7,10.0,-5.4,-5.1,25.9,30.6
CCN(CC(=O)NCc1cccs1)C(=O)c1ccc(NS(=O)(=O)c2ccc(F)cc2)cc1,16.5,-4.4,-17.0,-9.0,nt,-4.5
O=C1c2cccc3cccc(c23)C(=O)N1CCN1CCN(CC(O)COc2ccc3ccccc3c2)CC1 (configuration not stated),-17.4,-13.6,-15.1,-7.4,15.5,78.7*
COc1ccccc1NC(=O)C1=C(C)Nc2nnnn2C1c1ccccc1OC (configuration not stated),-26.3,10.0,8.5,7.5,11.3,-7.9
